# ClpP mod: qHTS Assay for Activators of ClpP; 340,000 tested, 1.9% active; Potency, µM (titrated, usually from 57.5 µM), for inactives: at the top dose activity change, negative = active; purified B. subtilis ClpP, FRET peptide cleavage, 20 min; ATP-dependent Clp protease proteolytic subunit (Bacillus subtilis (strain 168)), P80244; active means well fitted falling curve with a large enough effect; inconclusive means small, poorly fitted or top-dose-only effect; inactive means no such curve, though single readings can be large or run the other way; further: the source files actives as falling curves though it sought activators and does not explain the sign; nearly all actives have a fitted effect of over 65% in size
# Target sequence (P80244 whole entry, looked up): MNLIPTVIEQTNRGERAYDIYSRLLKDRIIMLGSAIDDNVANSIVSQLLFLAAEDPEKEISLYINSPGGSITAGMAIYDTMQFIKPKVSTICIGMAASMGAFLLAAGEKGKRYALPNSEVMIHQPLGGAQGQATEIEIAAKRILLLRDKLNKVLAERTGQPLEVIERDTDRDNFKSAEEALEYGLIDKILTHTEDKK
#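 Buffer: 100 mM Tris/HCl pH8, 100 mM KCl, 0.05% low protease BSA, 2.5% glycerol, 0.01% Tween-20. ClpP 10 microg/mL final; 20 min RT; delta FRET normalized to ADEP and DMSO controls.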
# Gal4-VP16 FLuc: VP16 counterscreen qHTS for inhibitors of ROR gamma transcriptional activity | Potency, µM (series often up to 53.6 µM), inactives show at the highest dose activity, negative = inhibition, actives largely listed as inhibitors | 310,000 tested, 3.5% active | Drosophila S2 Gal4-VP16 UAS-luciferase, luminescence, 20 h;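 further: Gal4-VP16 expression switched on by copper sulfate through the metallothionein promoter; on the % scale 0 is the no-effect control and ±100 the full control effect; nearly all actives have a fitted effect of over 50% in size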
# Sfp PPTase inh: qHTS Assay for Inhibitors of Bacillus subtilis Sfp phosphopantetheinyl transferase (PPTase); 310,000 tested, 3.5% active; 4'-phosphopantetheinyl transferase ffp (Bacillus subtilis), Q9F4F7; Biochemical Sfp PPTase activity, qHTS; Potency, µM, without a hit: largest response in the series, negative = inhibition, usual class: inhibitors; AID 1490, 2009;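 further: the enzyme is Sfp with the accession as filed and its product quenches rhodamine fluorescence; 0% = enzyme reaction without inhibitor and -100% = no enzyme wells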
#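 Fluorescence-quenching assay with 15 nM Sfp, 5 uM rhodamine-CoA and 12.5 uM BHQ-2-labelled ybbR peptide in pH 7.6 Hepes/MgCl2 buffer. Enzyme was pre-incubated with compound for 15 min at room temperature. Rate was taken from the 30-min fluorescence change (525/598 nm).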
# PINK1 modulator: A Quantitative High throughput Screen to Identify Chemical Modulators of PINK1 Expression | 410,000 tested, 0.2% active | PINK1 immunofluorescence, high-content cytometry, 24 h | Potency, µM (doses to about 76.6 µM), for inactives: at the highest dose activation (PINK1 increase), most hits filed as activators; active means well fitted activation curve with a large enough effect; inconclusive means small, poorly fitted or top-dose-only effect; cell line not stated here; further: % of control where 0% means no effect; nearly all actives have a fitted effect of over 65% in size
#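 PINK1 protein, normally rapidly degraded, was detected by immunofluorescence after 24 hour compound treatment of a stable cell line. Titration data (5 concentrations) came from laser-scanning cytometry, with CCCP-treated wells as controls.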
# Epigenetic reg: Quantitative High-Throughput Screen for Regulators of Epigenetic Control; murine LDR cells, GFP reporter derepression, 30 h; AID 1865, 2009; Potency, µM (titrated, usually from 53.9 µM), for inactives: at the top dose GFP activation, usual class: activators; 280,000 tested, 0.2% active; further: % of control where 0% means no effect; nearly all actives have a fitted effect of over 60% in size
#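 In this reporter-derepression format, murine cells bearing a silenced integrated CMV-GFP locus incubate with test compound (30 h, 37 C), then are washed and imaged; fluorescent objects of 20–120 um count as induced cells.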
# RORgamma inh: qHTS for inhibitors of ROR gamma transcriptional activity. Drosophila S2 Gal4-RORgamma UAS-luciferase reporter, 20 h. Potency, µM (doses to about 53.6 µM), for the others: at the highest dose activity change, negative = inhibition, actives largely listed as inhibitors. 310,000 tested, 5.4% active. AID 2551, 2010; further: on the % scale 0 is the no-effect control and ±100 the full control effect; nearly all actives have a fitted effect of over 60% in size
# Target sequence (P51450 whole entry, looked up, the tested form may be a part): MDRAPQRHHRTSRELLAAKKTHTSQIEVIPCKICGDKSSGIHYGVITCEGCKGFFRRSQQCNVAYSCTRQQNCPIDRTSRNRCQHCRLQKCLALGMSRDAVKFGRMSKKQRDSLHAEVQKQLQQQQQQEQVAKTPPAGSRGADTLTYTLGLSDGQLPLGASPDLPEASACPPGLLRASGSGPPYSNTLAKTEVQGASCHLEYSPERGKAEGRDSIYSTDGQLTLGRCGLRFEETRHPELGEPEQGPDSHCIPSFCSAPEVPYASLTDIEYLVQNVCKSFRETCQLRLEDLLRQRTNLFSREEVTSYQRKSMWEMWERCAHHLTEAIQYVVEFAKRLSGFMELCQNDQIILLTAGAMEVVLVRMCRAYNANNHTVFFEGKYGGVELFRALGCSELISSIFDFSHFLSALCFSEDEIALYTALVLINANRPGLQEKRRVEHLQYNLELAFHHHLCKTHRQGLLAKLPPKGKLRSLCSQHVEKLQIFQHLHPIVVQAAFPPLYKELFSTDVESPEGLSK
#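 ROR gamma transcriptional activity was tracked as Gal4-UAS luciferase output in stably transfected Drosophila Schneider cells, with compound added 1 hr before 700 uM copper sulfate induction and a 20 hr ambient-temperature incubation.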
# * hit, by the source's call; ? = inconclusive; . = no result shown; [ ] = another dose, or the depositor's remark. Sampled rows, rich in hits. Any-hit rate of the full collection: about 8.1%. Unless noted, the call rests on the fitted dose curve; in most records, active means well fitted curve in the direction sought with a large enough effect; inconclusive means small, poorly fitted or top-dose-only effect, or another doubt; inactive means no such curve, though single readings can be large; an effect the other way counts as inactive or inconclusive. Potency means the concentration at half of the fitted maximal effect.
SMILES,ClpP mod,Gal4-VP16 FLuc,Sfp PPTase inh,PINK1 modulator,Epigenetic reg,RORgamma inh
COc1cc(NC(=O)CSc2ccc(-c3ccco3)nn2)cc(OC)c1,-7.6%,-3.8%,28.2µM*,-1.4%,.,40.4%
COCCn1c(=O)c(-c2ccc(OC)cc2)nc2cnc(N3CCOCC3)nc21,.,-1.9%,20.6%,0.5%,.,-6.2%
Cc1cccc(NC(=O)c2nc[nH]c2C(=O)N[C@@H](C)C(=O)OCc2ccccc2)c1,1.5%,12.6µM*,25.4%,8.0%,8.4%,8.91µM*
COc1ccc(-c2cc(C(F)(F)F)nc(SCC(=O)NCc3ccc(Cl)cc3)n2)cc1,4.5%,.,.,1.6%,1.9%,.
O=C(CN1C(=O)S/C(=C\c2ccc(Cl)cc2)C1=O)NC1C=CS(=O)(=O)C1 (centres undefined),-1.3%,-10.1%,-4.2%,-0.1%,.,-22.5%
Cc1ccc(C)c(NC(=O)c2ccc3ccccc3n2)c1,35.5µM*,1.5%,-13.0%,9.2%,-0.2%,7.1%
O=C(N/N=C/c1cccc(C(F)(F)F)c1)c1ccccc1O,-1.8%,?,5.6%,18.8%,-1.4%,10µM*
COc1ccc(-c2cc(-c3ccc(F)cc3)nc3c2COc2ccc(F)cc2-3)cc1,-11.6%,.,.,-0.2%,-0.2%,.
CCC1(C2CCN(C(=O)c3ccccc3C)CC2)NC(=O)N(CCc2scnc2C)C1=O (centres undefined),.,.,.,-0.3%,.,.
CCOC(=O)N1CCN(C(=O)Nc2sc3nc4n(c(=O)c3c2C)CCC(C)CC4)CC1 (centres undefined),-5.8%,-5.8%,-10.1%,.,0.0%,-0.3%
Cc1ccc(C)c(-c2[nH]c3c(c2-c2c(-n4cccc4)n(C)c(=O)[nH]c2=O)c(=O)[nH]c(=O)n3C)c1,1.1%,.,.,2.5%,-1.6%,.
COc1ccc(CC(=O)Nc2cc(-c3cn4cccnc4n3)ccc2OC)cc1,5.0%,.,.,-0.1%,2.6%,.
COc1ccc2nc(Sc3c([N+](=O)[O-])nc(C)n3Cc3ccccc3)[nH]c2c1,-3.2%,-25.0%,15.3%,-1.1%,-0.3%,?
COc1ccc(-c2csc(N(CC(C)C)C(=O)c3ccco3)n2)cc1,.,5.6%,-1.8%,9.4%,.,21.5%
COc1cc2c(cc1NC(=O)COC(=O)[C@@H](NC(=O)c1ccccc1F)C(C)C)oc1ccccc12,5.62µM*,11.2µM*,?,0.8%,3.3%,10µM*
O=C1/C(=C/c2ccc(O)c([N+](=O)[O-])c2)SC(=S)N1Cc1ccccc1,.,-1.4%,8.2%,31.6µM*,-2.5%,-2.3%
c1ccc(-c2nc3ccccc3nc2-c2ccccn2)nc1,-7.5%,-2.8%,-14.1%,-1.6%[38.3 µM],-1.1%,1.3%
CCOC(=O)c1c(-c2ccc(C)o2)csc1NC(=O)CN1CCCCC1,.,1.7%,7.94µM*,?,0.3%,-6.1%
CSc1nc(C)cc(/C=C\c2ccccc2)c1C#N,28.2µM*,-4.4%,18.2%,24.6%[38.3 µM],1.3%,-8.7%
C/C(CCc1ccc2c(c1)OCO2)=N\N=C1\NC(=O)CC(C(=O)Nc2ccccc2F)S1 (centres undefined),.,?,?,-1.0%,-4.6%,11.2µM*
Oc1cc(-c2ccc(N3CCCCC3)nc2)cc2cccnc12,.,.,.,12.6µM*,.,.
CC1=N/C(=C\c2ccc([N+](=O)[O-])cc2)C(=O)N1c1cc(Cl)ccc1C,-0.1%,-14.1%,56.2µM*,.,11.2%,24.3%
CC(=O)c1cccc(NC(=O)CCS(=O)(=O)c2cccc3nsnc23)c1,-4.3%,0.4%,56.2µM*,-1.7%,1.8%,?
COc1cnc(-c2ccccn2)nc1Sc1ccc(Cl)cc1,-1.2%,5.62µM*,-2.1%,1.3%[38.3 µM],-1.0%,5.62µM*
CCc1ccc2oc(-c3ccc(C)c(NC(=O)c4cc([N+](=O)[O-])ccc4N4CCOCC4)c3)nc2c1,0.9%,.,.,2.9%,-1.1%,.
SMILES,ClpP mod,Gal4-VP16 FLuc,Sfp PPTase inh,PINK1 modulator,Epigenetic reg,RORgamma inh
Cc1ccc(CSc2nnc(-c3ccncc3)n2C)cc1,1.4%,-1.8%,6.9%,0.3%,-5.9%,-4.3%
COc1cc(Br)cc(/C=N/NC(=O)Cc2ccc(C(F)(F)F)cc2[N+](=O)[O-])c1O,0.9%,0.355µM*,?,-1.6%,-1.0%,0.141µM*
O=C(CN1C(=O)/C(=C/c2ccco2)SC1=S)Nc1ccc(C(=O)O)c(O)c1,2.4%,-8.7%,50.1µM*,-1.4%,.,-4.1%
CC(C)OC(=O)c1c(N)sc2c1CCCC2,-1.2%,.,.,16.9%[38.3 µM],.,.
O=C(Cc1ccccc1)N/N=C/c1ccc[nH]1,0.6%,-15.6%,-9.3%,2.1%,-1.0%,12.6µM*
CC(=O)Nc1ccc(Oc2nc(-c3ccccn3)nc3ccccc23)cc1,-6.2%,?,?,-0.6%,-1.4%,-2.5%
CC1(C)CC(=O)c2c(-c3cccs3)n[nH]c2C1,25.1µM*,-2.7%,-2.5%,.,-6.6%,-1.5%
CC1CCC(C(=O)O)NC1c1cccc(N2CCCC2=O)c1 (centres undefined),.,2.0%[10 µM],-3.7%,.,1.1%[10.1 µM],5.5%[10 µM]
CCc1ccccc1NC(=O)CN1C(=O)c2cccnc2Oc2ccc(Cl)cc21,1.3%,.,.,0.4%,-1.1%,.
Cc1ccccc1NC(=O)CSc1ccc(-c2cccnc2)nn1,-15.8%,-4.1%,11.0%,1.9%,.,11.6%
CCCCN(CC)c1nc(C)nc2c1c(C)c(C)n2-c1c(C)cc(C)cc1C,.,?,-6.8%,.,.,2.24µM*
COc1ccc(NC(=O)C2CCCN(c3nnc(C)c4c(C)n(-c5ccccc5)nc34)C2)cc1Cl (centres undefined),3.8%,.,.,2.5%,-2.5%,.
Cc1cccc(-n2c(=S)[nH]c3nc4c(cc3c2=O)COC(C)(C)C4)c1,.,-9.5%,16.9%,-0.2%,-0.3%,-41.6%
Cc1cc(N2CCN(C(=O)c3ccco3)CC2)n2nc(-c3cccc(Cl)c3)cc2n1,35.5µM*,?,-11.7%,8.8%[38.3 µM],-8.8%,?
CCn1nc(C)c(CN2Cc3ccccc3OC(c3ccccc3OC)C2)c1C (centres undefined),.,.,.,-0.5%,.,.
O=C(CNC(=O)c1cccc(F)c1)N/N=C/c1cc(Br)ccc1OC(=O)/C=C/c1ccco1,-6.7%,7.94µM*,6.0%,-1.1%,0.0%,3.55µM*
CSCCC(=O)N1CCN(CC(=O)N2CCCC2)CC1,.,-13.5%,1.3%,0.4%,.,2.82µM*
Cc1cc2ccccc2c[n+]1C,4.3%,.,.,-0.2%,.,.
COC(=O)c1ccc(C(=O)OC)c(-n2c(=O)c3ccccc3c3ccccc3c2=O)c1,-2.4%,?,1.9%,-1.1%,-1.0%,10µM*
O=C(N/N=C/c1ccc(-c2ccc(S(=O)(=O)Nc3ncccn3)cc2)o1)c1cc2ccccc2cc1O,?,6.0%,50.1µM*,-0.9%,-1.0%,1.0%
CC(C(=O)N(C)C1CCS(=O)(=O)C1)N1C(=O)/C(=C/c2ccco2)SC1=S (centres undefined),2.0%,28.3%,-26.4%,-0.7%,.,-23.4%
Cn1ncc(Cl)c(Oc2ccc(C(C)(C)C)cc2)c1=O,-1.4%,35.5µM*,-20.8%,11.1%,3.0%,-16.1%
COc1ccc(NC(=O)c2ccc3c(=O)n4nc(Nc5ccccc5C)sc4nc3c2)cc1Cl,-9.8%,.,.,-5.3%,-2.9%,.
